Measurements: PubChem BioAssay (NCI)
This is part of a sample that, as a whole, favours compounds with a hit. Of some 79,000 tested, about 15% had one in any assay. Activity calls are given as the source filed them. No stated cut-off is given here; in the data, active means growth inhibition above about 70%; inactive means the rest.

Assays:
[1] = NCI Yeast Anticancer Drug Screen. Data for the rad50 strain (AID 155);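 further: 0% = growth of vehicle-only cultures of the same strain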; conditions: S. cerevisiae rad50 strain growth inhibition, stronger effect = higher value
Outline: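 A DNA repair-deficient yeast mutant serves as the test organism; compound-induced growth inhibition is calculated against vehicle-treated cells.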

[2] = NCI Yeast Anticancer Drug Screen. Data for the mec2-1 strain (AID 157); conditions: S. cerevisiae mec2-1 strain, stronger effect = higher value
Outline: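 Using mec2-1 yeast: add compound, measure growth, express inhibition versus vehicle-treated cultures.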

[3] = NCI Yeast Anticancer Drug Screen. Data for the sgs1 mgt1 strain (AID 161);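 further: 0% = growth of cultures given vehicle only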; conditions: S. cerevisiae sgs1 mgt1 strain, stronger effect = higher value
Outline: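 Compounds are added to genetically altered yeast, and growth is compared with cultures given vehicle alone to give percent inhibition.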

[4] = NCI Yeast Anticancer Drug Screen. Data for the cln2 rad14 strain (AID 165);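 further: 0% = growth equal to vehicle treated cultures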; conditions: S. cerevisiae cln2 rad14 strain, stronger effect = higher value
Outline: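 Yeast strain cln2 rad14, bearing defects in cell cycle control and DNA repair, serves as the test system; values reflect growth inhibition compared with vehicle.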

[5] = NCI Yeast Anticancer Drug Screen. Data for the bub3 strain (AID 167); conditions: S. cerevisiae bub3 mutant strain, stronger effect = higher value
Outline: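 Inhibition values come from growth of compound-treated mutant yeast normalised to vehicle-treated controls.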

[6] = NCI Yeast Anticancer Drug Screen. Data for the mlh1 rad18 strain (AID 175); conditions: S. cerevisiae mlh1 rad18 strain growth inhibition, stronger effect = higher value
Outline: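 Steps: expose repair-defective yeast to compound; measure growth; express inhibition against vehicle-treated controls.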

[7] = at 5.0 µM (retest, dose inferred, filed as 0.5)
[8] = at 50.0 µM (retest, dose inferred, filed as 5.0)

Measured: growth inhibition

COc1cc(OC)c(C/C=C/c2ccccc2)cc1O
inactive: [1]; [7] 27% | [1]; at 50.0 µM 10.2% | [2]; [7] 21% | [2]; at 50.0 µM -15.6% | [3]; [7] 20% | [3]; at 50.0 µM 16.3% | [4]; [7] 16% | [4]; [8] 49% | [4]; at 50.0 µM 19.6% | [5]; [7] 29% | [5]; at 50.0 µM -27.8% | [6]; [7] 30%
active: [1]; [8] 73% | [2]; [8] 71% | [3]; [8] 75% | [5]; [8] 86% | [6]; [8] 93% | [6]; at 50.0 µM 89.3%

CC(CN(C)C)C(/C=C/c1ccc(Cl)cc1)=N\NC(=O)c1ccccc1 (configuration not stated)
inactive: [1]; [7] 3% | [1]; [8] 15% | [1]; at 50.0 µM 17.6% | [2]; [7] 2% | [2]; [8] 12% | [2]; at 50.0 µM -4.45% | [3]; [7] 1% | [3]; [8] -3% | [3]; at 50.0 µM -15.3% | [4]; [7] 2% | [4]; [8] 6% | [4]; at 50.0 µM -1.65% | [5]; [7] -3% | [5]; [8] -10% | [5]; at 50.0 µM -11.9% | [6]; [7] 3% | [6]; [8] -36% | [6]; at 50.0 µM 27.2%

CCC(C)OC(=S)S (configuration not stated)
inactive: [1]; [7] 4% | [1]; [8] 36% | [1]; at 50.0 µM 42.9% | [2]; [7] 8% | [2]; [8] 44% | [2]; at 50.0 µM 33.8% | [3]; [7] -7% | [3]; [8] 26% | [4]; [7] 1% | [4]; [8] -4% | [4]; at 50.0 µM -20.8% | [5]; [7] 3% | [5]; [8] 59% | [6]; [7] 15% | [6]; [8] 57%
active: [3]; at 50.0 µM 74.2% | [5]; at 50.0 µM 90.7% | [6]; at 50.0 µM 85%

C=C1CC2(CCS(=O)(=O)c3ccccc32)OC1=O (configuration not stated)
inactive: [1]; [7] 2% | [1]; [8] 27% | [1]; at 50.0 µM 25.6% | [2]; [7] 5% | [2]; [8] 35% | [2]; at 50.0 µM 60.6% | [3]; [7] 7% | [3]; [8] 37% | [3]; at 50.0 µM 69% | [4]; [7] 6% | [4]; [8] 15% | [4]; at 50.0 µM 36.6% | [5]; [7] 2% | [5]; [8] 47% | [5]; at 50.0 µM 46.6% | [6]; [7] 2% | [6]; [8] 49% | [6]; at 50.0 µM 48.9%

ClCc1ccc(OCc2ccccc2)c(OCc2ccccc2)c1
active: [1]; at 50.0 µM 79% | [3]; [8] 87% | [3]; at 50.0 µM 89.2% | [4]; at 50.0 µM 82.3% | [5]; [8] 77% | [5]; at 50.0 µM 87.2% | [6]; [8] 87% | [6]; at 50.0 µM 94.2%
inactive: [1]; [7] 4% | [1]; [8] 51% | [2]; [7] 2% | [2]; [8] 67% | [2]; at 50.0 µM 62.3% | [3]; [7] 4% | [4]; [7] 0% | [4]; [8] 48% | [5]; [7] 6% | [6]; [7] 17%

Cc1cc(N=Nc2ccccc2)ccc1O
active: [1]; [8] 99% | [1]; at 50.0 µM 99.4% | [2]; [8] 100% | [2]; at 50.0 µM 99.5% | [3]; [8] 100% | [3]; at 50.0 µM 99.5% | [4]; [8] 99% | [4]; at 50.0 µM 99.3% | [5]; [8] 99% | [5]; at 50.0 µM 99.3% | [6]; [8] 99% | [6]; at 50.0 µM 99.3%
inactive: [1]; [7] -13% | [2]; [7] -11% | [3]; [7] -2% | [4]; [7] -31% | [5]; [7] 6% | [6]; [7] -8%

CC(C)=CCc1c2c(c3occ(-c4ccc(O)c(O)c4)c(=O)c3c1O)C=CC(C)(C)O2
inactive: [1]; [7] 16% | [2]; [7] 29% | [3]; [7] 9% | [4]; [7] -25% | [5]; [7] -7% | [6]; [7] -2%
active: [1]; [8] 90% | [1]; at 50.0 µM 90.8% | [2]; [8] 95% | [2]; at 50.0 µM 94.1% | [3]; [8] 93% | [3]; at 50.0 µM 94.8% | [4]; [8] 76% | [4]; at 50.0 µM 91.5% | [5]; [8] 94% | [5]; at 50.0 µM 89% | [6]; [8] 90% | [6]; at 50.0 µM 90.8%

CCCCOCN(CC(CC)CCCC)CC(CC)CCCC (configuration not stated)
active: [3]; at 50.0 µM 73.4%
inactive: [1]; [7] 4% | [1]; [8] 15% | [1]; at 50.0 µM 26% | [2]; [7] 3% | [2]; [8] 14% | [2]; at 50.0 µM 12.8% | [3]; [7] 1% | [3]; [8] 29% | [4]; [7] 4% | [4]; [8] 10% | [4]; at 50.0 µM 5.3% | [5]; [7] 1% | [5]; [8] 20% | [5]; at 50.0 µM 18.9% | [6]; [7] -4% | [6]; [8] 37% | [6]; at 50.0 µM 52.1%

CCOC(=O)N1CCN(CCCCCCOc2c(Cl)cc(Cl)cc2Cl)CC1
active: [1]; [8] 98% | [1]; at 50.0 µM 98.7% | [2]; [8] 99% | [2]; at 50.0 µM 96.1% | [3]; [7] 71% | [3]; [8] 99% | [3]; at 50.0 µM 92% | [4]; [8] 98% | [4]; at 50.0 µM 98.4% | [5]; [8] 98% | [5]; at 50.0 µM 97.2% | [6]; [8] 99% | [6]; at 50.0 µM 98.2%
inactive: [1]; [7] 45% | [2]; [7] 41% | [4]; [7] 58% | [5]; [7] 64% | [6]; [7] 49%
